Screens deposited in PubChem by several laboratories.
Compounds with a hit are over-represented: about 1.3% of the library has one in this group of screens.
E coli Lon inh: inhibitors of E. coli Lon protease, primary screen, biochemical, fluorescence polarization. P0A9M0. purified E. coli Lon protease. inhibition, % at 7.94 µM. hit rate 0.42% among 360,000; in the data active = inhibition above about 13%, passing the limit was not always enough;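 also: 0% = enzyme with probe and DMSO and 100% = no enzyme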
BCLXL inh: inhibitors of human Bcl-xL, primary screen, biochemical, fluorescence polarization, HTS; inhibition, % at 10.9 µM; GST-Bcl-xL / FITC-Bim BH3 peptide fluorescence polarization; hit rate 0.7% among 320,000;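 active = inhibition above the mean of all tested compounds plus 3 SD, cutoff set per campaign, cut at about 30% in these data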;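 also: 0% = DMSO wells and 100% = unlabeled Bim-BH3 peptide competitor; inhibitors lower millipolarization by displacing the labeled peptide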
GLD-1 TGE inh: GLD-1/TGE RNA complex disruptors, primary screen, biochemical, fluorescence polarization; Female germline-specific tumor suppressor gld-1 (Caenorhabditis elegans), Q17339; purified GLD-1 + fluorescein TGE RNA; inhibition, % at 5.96 µM; hit rate 0.44% among 320,000; AID 2280, 2010;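 active = percent inhibition above a per-plate cutoff, the plate mean of test compounds plus 3 SD, cut at about 30% in these data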;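 also: 0% = DMSO wells with GLD-1 and probe and 100% = wells lacking GLD-1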
EBV gp42 block: Epstein-Barr virus gp42 inhibitors, primary screen, biochemical, uHTS, fluorescence polarization; Glycoprotein 42 (Epstein-Barr virus (strain AG876)), Q1HVG2; Fluorescence polarization binding assay, mP read-out; inhibition, % (tested at 21.74 µM); hit rate 0.42% among 220,000; AID 1085, 2008; in the data active = inhibition above about 50%
MEX-5 binding: MEX-5 zinc finger RNA-binding disruptors – biochemical, C. elegans, fluorescence polarization, MLPCN library, primary screen; Zinc finger protein mex-5 (Caenorhabditis elegans), Q9XUB2; MEX-5/FITC-TCR2 RNA binding; active compounds read low; activity score (negative = inhibition of binding), % at 10 µM; hit rate 0.38% among 300,000;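 active = inhibition past about -25% in most replicates, and total fluorescence under double the plate's negative control median, limit read from the data; inconclusive = replicates evenly split on the limit, or fluorescence at least double controls; inactive = too little inhibition in most replicates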;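 also: 0% = DMSO and -100% = 5 µM competing unlabeled TCR2 RNA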
Target sequence (Q9XUB2 whole entry, looked up): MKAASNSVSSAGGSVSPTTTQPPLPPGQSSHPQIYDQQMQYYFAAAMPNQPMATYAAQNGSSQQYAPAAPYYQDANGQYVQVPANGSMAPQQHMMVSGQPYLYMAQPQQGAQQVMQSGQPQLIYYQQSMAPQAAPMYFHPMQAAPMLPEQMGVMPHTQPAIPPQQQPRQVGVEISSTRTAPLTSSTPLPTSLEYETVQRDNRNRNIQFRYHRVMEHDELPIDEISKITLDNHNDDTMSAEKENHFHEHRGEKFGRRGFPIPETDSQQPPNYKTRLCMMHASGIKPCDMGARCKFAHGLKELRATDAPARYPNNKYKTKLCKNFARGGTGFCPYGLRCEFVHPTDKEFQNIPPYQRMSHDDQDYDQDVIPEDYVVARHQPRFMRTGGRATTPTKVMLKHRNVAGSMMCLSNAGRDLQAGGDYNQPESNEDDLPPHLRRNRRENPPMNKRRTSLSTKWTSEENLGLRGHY
The depositor's hits bear a star; ! = not active in a repeat.

Results for Fc1ccccc1C(c1nnnn1C1CCCC1)N1CCN(Cc2ccccc2)CC1 (configuration not stated) ?
E coli Lon inh: 1; BCLXL inh: 4; GLD-1 TGE inh: 5; EBV gp42 block: 85*; MEX-5 binding: -1

Results for O=C(NCc1ccccc1)c1ccc(S(=O)(=O)NCc2ccco2)cc1 ?
E coli Lon inh: 6; BCLXL inh: -2; GLD-1 TGE inh: 4; MEX-5 binding: -1

How did Cc1ccc2ccc(C3C(=O)c4ccccc4C3=O)nc2c1 do in these assays?
E coli Lon inh: -14; BCLXL inh: 4; GLD-1 TGE inh: 5; MEX-5 binding: -41*

Results for CCC(C)Sc1ccc(-c2nc3ccc(C)cn3c2NC2CCCCC2)cc1 (configuration not stated) ?
BCLXL inh: 48*; GLD-1 TGE inh: 15; MEX-5 binding: -3

Results for CN(C(=O)c1ccc(Cl)c([N+](=O)[O-])c1)C1(C)CCS(=O)(=O)C1 (configuration not stated) ?
E coli Lon inh: -8; BCLXL inh: 3; GLD-1 TGE inh: 5; MEX-5 binding: -1

How did C(=N\Nc1nc2ccccc2s1)/c1ccccn1 do in these assays?
BCLXL inh: 32*; GLD-1 TGE inh: -3; EBV gp42 block: 2; MEX-5 binding: -8

How did N#Cc1c2ccc(O)cc2n2ccccc12 do in these assays?
E coli Lon inh: 15; BCLXL inh: 45*; GLD-1 TGE inh: 13; EBV gp42 block: 36; MEX-5 binding: -7

How did CC(=O)N1CCc2c(sc(NC(=O)C3CCCCC3)c2C(N)=O)C1 do in these assays?
E coli Lon inh: 6; BCLXL inh: 13; GLD-1 TGE inh: 57*; MEX-5 binding: -27*

What do the screens show for `Cc1nnc(N2C(=O)C(O)=C(C(=O)c3ccco3)C2c2ccc(F)cc2)s1` (configuration not stated)?
E coli Lon inh: 9; BCLXL inh: 33*; GLD-1 TGE inh: 45*; EBV gp42 block: 76*; MEX-5 binding: -27*

What do the screens show for `Oc1ccc(/C=N/Nc2ccc(Cl)nn2)c(O)c1O`?
E coli Lon inh: 15; BCLXL inh: 28; GLD-1 TGE inh: 10; MEX-5 binding: -48*

How did CCCCOc1ccccc1C1NC(=O)CCC1[N+](=O)[O-] (configuration not stated) do in these assays?
E coli Lon inh: -4; BCLXL inh: 3; GLD-1 TGE inh: 3; MEX-5 binding: -2

Results for CCNC(=O)C1CCCN1S(=O)(=O)c1ccc2ccccc2c1 (configuration not stated) ?
E coli Lon inh: -13; BCLXL inh: 3; GLD-1 TGE inh: 5; MEX-5 binding: 1

What do the screens show for `N#Cc1c2ccc(OCC(=O)NCc3ccco3)cc2n2ccccc12`?
E coli Lon inh: 1; BCLXL inh: 8; GLD-1 TGE inh: 5; MEX-5 binding: 0

How did C/C=C/C=C/[C@H]1Cc2cc(O)cc(O)c2O1 do in these assays?
BCLXL inh: 60*; GLD-1 TGE inh: 88*; EBV gp42 block: 54*; MEX-5 binding: -9

What do the screens show for `Cc1ccc(C)c2nc3sc(C(=O)N4CCCc5ccccc54)c(N)c3cc12`?
E coli Lon inh: -19; BCLXL inh: -3; GLD-1 TGE inh: -14; EBV gp42 block: 142*; MEX-5 binding: -9

What do the screens show for `CCN1CCc2nc3sc(C(=O)Nc4cccnc4Cl)c(N)c3cc2C1`?
E coli Lon inh: -25; BCLXL inh: 46*; GLD-1 TGE inh: 28; MEX-5 binding: -9

How did CCOCCCNC(=O)c1ccc2c(c1)ncn2-c1cccc(C)c1 do in these assays?
E coli Lon inh: -1; BCLXL inh: 1; GLD-1 TGE inh: 10; MEX-5 binding: 0

What do the screens show for `O=S(=O)(c1ccccc1Br)N(Cc1ccccc1)CC(O)COCc1ccccc1` (configuration not stated)?
E coli Lon inh: -12

How did CCOC(=O)C(C#N)=C1CCN(Cc2ccccc2)CC1 do in these assays?
E coli Lon inh: 8; BCLXL inh: 58*; GLD-1 TGE inh: 29; MEX-5 binding: -1

What do the screens show for `CN(C)c1ccc(NC(=O)CSCc2nc3c(nnn3Cc3ccc(F)cc3)c(=O)[nH]2)cc1`?
E coli Lon inh: 8; BCLXL inh: 6; GLD-1 TGE inh: 4; EBV gp42 block: -6; MEX-5 binding: -1

How did CCC(C)n1c(=N)c(C#N)cc2c(=O)n3cc(C)ccc3nc21 (configuration not stated) do in these assays?
E coli Lon inh: 1; BCLXL inh: 10; GLD-1 TGE inh: 9; EBV gp42 block: -10; MEX-5 binding: -34*

Results for Oc1ccc2ccccc2c1C=Nc1ccc(Cl)cn1 ?
E coli Lon inh: -3; BCLXL inh: 1; GLD-1 TGE inh: -9; EBV gp42 block: 82*; MEX-5 binding: -1

Results for COc1ccc(N)c2c1C(=O)c1ccccc1C2=O ?
E coli Lon inh: 4; BCLXL inh: 16; GLD-1 TGE inh: 14; EBV gp42 block: 1; MEX-5 binding: -1

Results for CC1(OC(=O)CCc2ccccc2)C(=O)C=C2C=C(C3CC3)OC=C2C1=O (configuration not stated) ?
BCLXL inh: 39*; GLD-1 TGE inh: 33*; MEX-5 binding: -19

How did OCC1OC(Nc2ccccc2C=NO)C(O)C1O (configuration not stated) do in these assays?
E coli Lon inh: -5

What do the screens show for `O=C1c2ccccc2C(=O)N1Cc1ccc2c(c1)OCO2`?
E coli Lon inh: -1; BCLXL inh: 3; GLD-1 TGE inh: 11; EBV gp42 block: -6; MEX-5 binding: -3

What do the screens show for `O=C1c2cccc3c([N+](=O)[O-])ccc(c23)C(=O)N1CCc1ccccn1`?
E coli Lon inh: 4; BCLXL inh: 7; GLD-1 TGE inh: 7; EBV gp42 block: 14; MEX-5 binding: -1

Results for O=C(Nc1nc2ccccc2s1)C1c2ccccc2Oc2ccccc21 ?
E coli Lon inh: -13; BCLXL inh: 2; GLD-1 TGE inh: 0; EBV gp42 block: -16; MEX-5 binding: 1

How did Cc1ccc(C)n1-c1cccc(C(=O)O)c1 do in these assays?
BCLXL inh: 26; GLD-1 TGE inh: 14; EBV gp42 block: 17; MEX-5 binding: -93*

What do the screens show for `CC(C)NC(=S)N/N=C/c1c[nH]c2ccccc12`?
E coli Lon inh: 3; BCLXL inh: 6; GLD-1 TGE inh: 6; EBV gp42 block: 0; MEX-5 binding: 1

What do the screens show for `Cc1ccc(N(C)S(=O)(=O)c2c(C)noc2/C=C/N(C)C)cc1`?
E coli Lon inh: -30; BCLXL inh: -23; GLD-1 TGE inh: -10; MEX-5 binding: -30*
